Experiment [1] in a line: qHTS assay for small molecule agonists of retinoid X receptor alpha signaling (AID 588544; calls by dose curve;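 as to activation: 0% = DMSO basal wells and 100% = reference agonist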). The note with it: HEK293T RXRa-UAS-bla, beta-lactamase reporter, 18 h; 530 nm emission.
The target of experiment [2] is Retinoic acid receptor RXR-alpha (Homo sapiens) (UniProt P19793). The experiment is described as above. Particulars: HEK293T RXRa-UAS-bla, beta-lactamase reporter, 18 h; series mostly up to 76.7 µM.
Chain of Retinoic acid receptor RXR-alpha (Homo sapiens) (P19793 whole entry, looked up): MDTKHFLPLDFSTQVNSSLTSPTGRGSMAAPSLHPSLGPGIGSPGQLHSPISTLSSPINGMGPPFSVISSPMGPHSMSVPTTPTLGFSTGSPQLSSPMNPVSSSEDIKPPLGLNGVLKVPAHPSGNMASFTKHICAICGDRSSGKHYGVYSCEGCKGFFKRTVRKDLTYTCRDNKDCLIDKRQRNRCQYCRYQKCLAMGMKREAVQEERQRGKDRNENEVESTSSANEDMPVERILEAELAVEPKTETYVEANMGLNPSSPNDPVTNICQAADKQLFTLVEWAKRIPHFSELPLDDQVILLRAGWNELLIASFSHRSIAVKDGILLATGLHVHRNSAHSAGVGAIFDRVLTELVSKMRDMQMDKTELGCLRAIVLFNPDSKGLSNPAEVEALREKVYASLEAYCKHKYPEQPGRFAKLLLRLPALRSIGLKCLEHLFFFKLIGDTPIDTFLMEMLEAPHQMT
Experiment [3] deals with Thyroid hormone receptor beta (Homo sapiens) (UniProt P10828). In words: qHTS assay for small molecule agonists of thyroid hormone receptor beta signaling (AID 588545; calls by dose curve;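 also: 0% = DMSO only and 100% = 10 nM T3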). The note with it: TR-UAS-bla GripTite HEK 293, beta-lactamase ratio, agonist mode, 18 h, percent of T3 response, DMSO as zero; series mostly up to 76.7 µM. The method in brief: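 Efficacy and EC50 values derive from Hill fits of qHTS titration data, normalized to 10 nM T3 and DMSO-only wells. HEK 293 reporter cells were stimulated for 18 hrs at 37 C, with beta-lactamase activity measured by CCF4 fluorescence.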
Chain of Thyroid hormone receptor beta (Homo sapiens) (P10828 whole entry, looked up): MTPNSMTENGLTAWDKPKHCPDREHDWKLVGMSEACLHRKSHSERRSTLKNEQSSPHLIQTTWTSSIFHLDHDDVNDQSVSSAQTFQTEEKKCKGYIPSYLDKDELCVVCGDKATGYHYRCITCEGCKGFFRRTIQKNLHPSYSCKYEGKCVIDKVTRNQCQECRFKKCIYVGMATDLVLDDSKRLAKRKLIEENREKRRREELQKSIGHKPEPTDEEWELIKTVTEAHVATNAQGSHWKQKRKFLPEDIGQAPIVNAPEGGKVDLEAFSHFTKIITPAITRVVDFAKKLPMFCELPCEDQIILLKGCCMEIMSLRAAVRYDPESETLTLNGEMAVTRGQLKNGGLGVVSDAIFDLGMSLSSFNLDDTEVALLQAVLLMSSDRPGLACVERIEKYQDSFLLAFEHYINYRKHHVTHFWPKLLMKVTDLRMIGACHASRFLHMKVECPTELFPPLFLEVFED

Experiment [4] can be described thus: qHTS assay for small molecule antagonists of retinoid X receptor alpha signaling (AID 588546; active = well fitted inhibition curve with a large enough effect in the signal ratio, with a control signal flat, not every such curve was filed as active; the % refers to the signal ratio;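 also: cells stimulated with 9-cis-retinoic acid as agonist; % is scaled to controls: 0 for no effect and ±100 for the full control effect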). Particulars: HEK293T RXRa-UAS-bla, beta-lactamase ratio, antagonist mode; measured here: W530 green channel, cytotoxicity proxy. The procedure, abridged: (§1)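 Beta-lactamase reporter inhibition, read as CCF4 fluorescence ratio (ex 405, em 460/530 nm) after 2 h at RT. HEK293T UAS-bla cells, 2500/well, were stimulated with 9-cis-RA at 500 or 100 nM final alongside test compound for 18 h at 37 C.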
In general terms: Quantitative high-throughput screening tests each substance at several concentrations.

Experiment [5] concerns the target Thyroid hormone receptor beta (Homo sapiens) (UniProt P10828). In words: qHTS assay for small molecule antagonists of thyroid hormone receptor beta signaling (AID 588547; active = well fitted inhibition curve with a large enough effect in the signal ratio, with a control signal flat, not every such curve was filed as active; the % refers to the signal ratio;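 also: cells stimulated with 0.4 nM T3 agonist during compound exposure; % is scaled to controls: 0 for no effect and ±100 for the full control effect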). Particulars: TR-UAS-bla HEK293, beta-lactamase ratio, antagonist mode, 18 h. The method in brief:
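Inhibition of T3-driven (0.4nM final) beta-lactamase reporter activity was measured over 0.59 nM to 92 uM compound after 18 h at 37 C. The cells were GripTite HEK293 TR-UAS-bla in charcoal/dextran-stripped serum, with CCF4 ratio read-out and IC50 from Hill fits.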

Experiment [6] concerns the target Voltage-gated inwardly rectifying potassium channel KCNH2 (Homo sapiens) (UniProt Q12809). Nature of the experiment: qHTS Assay for Small Molecule Inhibitors of the Human hERG Channel Activity (AID 588834).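 Also: top concentration of the series differs between compounds; % is scaled to controls: 0 for no effect and ±100 for the full control effect; lower thallium flux fluorescence means stronger hERG block; nearly all actives have a fitted effect of over 50% in size.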 Particulars: U2OS BacMam hERG, FluxOR thallium flux fluorescence; series mostly up to 92.2 µM. The method in brief:
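Thallium serves as surrogate for K+ influx through BacMam-delivered hERG in U2OS cells. Compounds are added for about 10 minutes after dye loading; stimulation buffer then starts flux, monitored kinetically on FDSS.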

Experiment [7] is described as follows: qHTS assay for small molecule disruptors of the mitochondrial membrane potential - 1 hr assay (AID 651754; calls by dose curve; also: % is scaled to controls: 0 for no effect and ±100 for the full control effect; nearly all actives have a fitted effect of over 35% in size). Particulars: series mostly up to 92.2 µM. The procedure, abridged: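 Read-out: dye fluorescence at 490 nm ex/535 nm em (monomers) and 540 nm ex/590 nm em (aggregates) in HepG2 cells. Compound exposure 1 hr at 37C, followed by 30 min dye loading.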
A short description of experiment [8]: qHTS assay for small molecule disruptors of the mitochondrial membrane potential - 5 hr assay (AID 651755; calls by dose curve; also: % is scaled to controls: 0 for no effect and ±100 for the full control effect; nearly all actives have a fitted effect of over 40% in size). The note with it: JC-1-type ratio dye; series mostly up to 92.2 µM. The method in brief: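 Membrane-potential dye readout: red aggregate (540 ex/590 em) versus green monomer (490 ex/535 em) fluorescence after 30 min dye loading, following 5 hr compound exposure at 37C of overnight-plated HepG2 cells.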

The target in experiment [9] is Tumor necrosis factor (Homo sapiens) (UniProt P01375). In words: qHTS assay to identify small molecules that stimulate Tumor Necrosis Factor-alpha (TNF-alpha) secretion (AID 651757; active = well fitted curve in the direction sought with a large enough effect in the signal ratio; the % refers to the signal ratio; also: 0% is about no effect). The note with it: Human cells, HTRF 665/615 ratio; series mostly up to 92.2 µM. The method in brief: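 THP-1 cells, 3000/well; compound 17 hrs, 37 C; add cryptate/XL665 anti-TNF-alpha antibody pair; 3 hr RT; TR-FRET (HTRF) read of secreted TNF-alpha. Quantitative HTS format.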
Chain of Tumor necrosis factor (Homo sapiens) (P01375 whole entry, looked up): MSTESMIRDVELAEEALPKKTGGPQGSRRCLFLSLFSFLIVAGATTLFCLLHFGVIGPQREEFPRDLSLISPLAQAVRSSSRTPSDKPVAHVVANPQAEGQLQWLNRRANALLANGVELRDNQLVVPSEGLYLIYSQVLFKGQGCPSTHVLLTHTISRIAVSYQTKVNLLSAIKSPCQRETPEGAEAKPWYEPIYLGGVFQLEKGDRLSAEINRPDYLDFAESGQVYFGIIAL

Experiment [10] can be described thus: qHTS assay for environmental chemicals that activate the Aryl hydrocarbon Receptor (AhR) signaling pathway (AID 651777). Also: % of control where 0% means no effect; nearly all actives have a fitted effect of over 15% in size. Particulars: 1A2-DRE human hepatoma cells, luciferase, 24 h; activation: stronger effect = higher value. The method in brief:
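Luminescence read-out: One-Glo added for 30 min at RT after 24 hr compound treatment (37 C, 5% CO2) of human hepatoma cells expressing a DRE/CYP1A2 promoter–luciferase reporter; increased signal indicates AhR activation.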

Experiment [11] addresses Peroxisome proliferator-activated receptor alpha (Homo sapiens) (UniProt Q07869). In words: qHTS assay for small molecule agonists of the peroxisome proliferator-activated receptor alpha (PPARalpha) signaling pathway (AID 651778). Also: % of control where 0% means no effect. Particulars: PathHunter PPARalpha complementation, chemiluminescence, 6 h; stronger effect = higher value. The method in brief: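 Chemiluminescence from complemented enzyme reported PPARalpha activation in cells after 6 hr of compound treatment at 37 C. The detection reagent was incubated for 60 min at room temperature, and compounds were scored as agonists.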

The target in experiment [12] is Nuclear receptor ROR-gamma (Homo sapiens) (UniProt P51449). Nature of the experiment: qHTS assay for small molecule antagonists of the retinoid-related orphan receptor gamma (ROR-gamma) signaling pathway (AID 651802).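 Also: CHO cells with doxycycline-induced ROR-gamma expression; luciferase reporter luminescence driven by ROR response element; % is scaled to controls: 0 for no effect and ±100 for the full control effect; nearly all actives have a fitted effect of over 60% in size.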 The note with it: ROR-gamma antagonist cell reporter assay; series mostly up to 92.2 µM. The method in brief: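 Luciferase read-out: ONE-Glo luminescence after 30 min at room temperature, following 16hr doxycycline induction at 37C, 5% CO2 of CHO cells with TET-inducible ROR and RORE-LUC reporter; decreased luminescence = reduced reporter activity.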
Chain of Nuclear receptor ROR-gamma (Homo sapiens) (P51449 whole entry, looked up): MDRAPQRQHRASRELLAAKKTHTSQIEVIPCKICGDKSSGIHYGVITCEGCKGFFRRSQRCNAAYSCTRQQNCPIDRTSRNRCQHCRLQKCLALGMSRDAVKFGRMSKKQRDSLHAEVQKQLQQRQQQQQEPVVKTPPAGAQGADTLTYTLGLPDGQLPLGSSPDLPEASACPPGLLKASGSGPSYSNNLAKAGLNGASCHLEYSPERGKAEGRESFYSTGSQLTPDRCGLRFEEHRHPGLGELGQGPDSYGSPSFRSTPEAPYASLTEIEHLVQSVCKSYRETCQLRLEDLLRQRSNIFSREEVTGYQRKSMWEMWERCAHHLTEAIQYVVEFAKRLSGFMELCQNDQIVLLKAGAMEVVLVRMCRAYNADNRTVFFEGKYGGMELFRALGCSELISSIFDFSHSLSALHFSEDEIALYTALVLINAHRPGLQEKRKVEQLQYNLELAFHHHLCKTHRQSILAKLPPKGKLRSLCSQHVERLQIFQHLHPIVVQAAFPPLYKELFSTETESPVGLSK

The nature of experiment [13]: qHTS assay for small molecule agonists of the antioxidant response element (ARE) signaling pathway measured by Nrf2-dependant transcriptional activity - cell viability counter screen (AID 720653; active = well fitted curve in the direction sought with a large enough effect in the repeat runs; an effect the other way counts as inactive or inconclusive; also: % is scaled to controls: 0 for no effect and ±100 for the full control effect). The note with it: ARE-bla HepG2 viability, CellTiter-Glo ATP luminescence, 16 h; stronger effect = lower value. The method in brief:
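Cytotoxicity counter screen: intracellular ATP quantified by CellTiter-Glo luminescence in the same ARE-bla HepG2 plates, after 16 h compound exposure and a 2 h beta-lactamase substrate step.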

In experiment [14] the target is Retinoic acid receptor RXR-alpha (Homo sapiens) (UniProt P19793). In words: qHTS assay for small molecule antagonists of retinoid X receptor alpha signaling (AID 588546).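 Also: cells stimulated with 9-cis-retinoic acid as agonist; % is scaled to controls: 0 for no effect and ±100 for the full control effect.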 Particulars: HEK293T RXRa-UAS-bla, beta-lactamase ratio, antagonist mode. The method in brief:
as §1

Experiment [15] is described as follows: qHTS assay for small molecule activators of the p53 signaling pathway (AID 651743; active = well fitted activation curve with a large enough effect in the signal ratio, not every such curve was filed as active; the % refers to the signal ratio; also: % of control where 0% means no effect). Particulars: HCT-116 p53RE-bla, beta-lactamase FRET ratio, 16 h; stronger effect = higher value. The method in brief: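 A beta-lactamase reporter under p53 response element control, stably carried by HCT-116 cells, reported pathway activation. Test compounds were applied for 16 hours at 37 C, and fluorescence was measured 2 hours after adding the B/G FRET substrate.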

Experiment [16] can be described thus: qHTS assay for small molecule activators of the nuclear factor-kappa B (NF-kB) signaling pathway (AID 651749; active = well fitted activation curve with a large enough effect in the signal ratio; the % refers to the signal ratio; also: % of control where 0% means no effect). Particulars: NF-kB-bla ME-180 cells, beta-lactamase FRET ratio, 16 h; stronger effect = higher value. The procedure, abridged:
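FRET-based beta-lactamase detection in ME-180 cells reports NF-kB response-element-driven transcription following overnight (16 hr) compound treatment.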

Experiment [17] is described as follows: qHTS assay to identify small molecules that stimulate interleukin-8 (IL-8) secretion (AID 651758; active = well fitted activation curve with a large enough effect in the signal ratio; the % refers to the signal ratio; also: 0% is about no effect). Particulars: HTRF ratio (665/615); series mostly up to 92.2 µM. The procedure, abridged:
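Secreted IL-8 measured homogeneously by TR-FRET (two labelled anti-IL-8 antibodies, 1-3 h at room temperature) after a 16 h, 37 C compound treatment of THP-1 cells at 2000 cells/well.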

The nature of experiment [18]: qHTS assay for small molecule agonists of the antioxidant response element (ARE) signaling pathway measured by Nrf2-dependant transcriptional activity (AID 720636; active = well fitted curve in the direction sought with a large enough effect in the repeat runs; an effect the other way counts as inactive or inconclusive;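 also: HepG2 cells with an ARE-driven luciferase reporter; % of control where 0% means no effect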). The note with it: ARE-luc HepG2, Nrf2 luciferase reporter, 16 h; series mostly up to 92.4 µM. The method in brief: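 HepG2 ARE-luc reporter line, 1% dialyzed FBS; 6 hr attachment at 37 C, compound pinned in, 16 hr at 37 C/5% CO2; ONE-Glo, 30 min RT, luminescence read.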

Experiment [19] can be described thus: qHTS assay for small molecule antagonists of the retinoid-related orphan receptor gamma (ROR-gamma) signaling pathway - cell viability counter screen (AID 720652; active = well fitted curve in the direction sought with a large enough effect in the repeat runs; an effect the other way counts as inactive or inconclusive). Particulars: RORgamma reporter cell line viability counter screen; series mostly up to 92.2 µM. The procedure, abridged:
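CHO RORE-LUC/TET-ROR line, 1,000 cells/well, 37 C 5% CO2 5 hr; cpd or DMSO + doxycycline induction, 16 hr. CellTiter-Glo, 30 min RT, luminescence = ATP content.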

Experiment [20] is described as follows: qHTS assay for small molecule agonists of the antioxidant response element (ARE) signaling pathway (AID 651741; active = well fitted activation curve with a large enough effect in the signal ratio; the % refers to the signal ratio; also: % of control where 0% means no effect). Particulars: HepG2 ARE-bla reporter, beta-lactamase FRET ratio, 16 h; series mostly up to 96 µM. The procedure, abridged:
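Agonist activity is measured as ARE-driven beta-lactamase expression in a stable HepG2 reporter line, using 16 h compound treatment at 37 C and a FRET substrate fluorescence readout after 2 h.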

Data on four compounds can be found in PubChem BioAssay (NCATS).

Records with an inconclusive call do not appear. The source made the active and inactive calls. Unless noted, calls follow the shape of the dose curve; as a rule, active = well fitted curve in the direction sought with a large enough effect; inconclusive = small, poorly fitted or top-dose-only effect, or another doubt; inactive = no such curve, though single readings can be large; an effect the other way counts as inactive or inconclusive.

Chain of Peroxisome proliferator-activated receptor alpha (Homo sapiens) (Q07869 whole entry, looked up): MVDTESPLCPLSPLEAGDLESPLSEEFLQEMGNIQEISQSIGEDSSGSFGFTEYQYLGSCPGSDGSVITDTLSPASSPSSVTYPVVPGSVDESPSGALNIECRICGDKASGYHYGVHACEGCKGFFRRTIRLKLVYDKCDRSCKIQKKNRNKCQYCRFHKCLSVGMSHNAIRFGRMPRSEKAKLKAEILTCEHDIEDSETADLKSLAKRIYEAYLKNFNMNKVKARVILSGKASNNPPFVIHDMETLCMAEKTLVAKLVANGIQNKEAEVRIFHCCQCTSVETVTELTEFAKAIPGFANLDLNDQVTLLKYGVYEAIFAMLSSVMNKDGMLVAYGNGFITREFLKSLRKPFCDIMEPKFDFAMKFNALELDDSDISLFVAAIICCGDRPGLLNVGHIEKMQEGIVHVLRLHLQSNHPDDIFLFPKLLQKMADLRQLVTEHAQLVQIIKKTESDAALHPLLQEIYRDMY
Chain of Voltage-gated inwardly rectifying potassium channel KCNH2 (Homo sapiens) (Q12809 whole entry, looked up): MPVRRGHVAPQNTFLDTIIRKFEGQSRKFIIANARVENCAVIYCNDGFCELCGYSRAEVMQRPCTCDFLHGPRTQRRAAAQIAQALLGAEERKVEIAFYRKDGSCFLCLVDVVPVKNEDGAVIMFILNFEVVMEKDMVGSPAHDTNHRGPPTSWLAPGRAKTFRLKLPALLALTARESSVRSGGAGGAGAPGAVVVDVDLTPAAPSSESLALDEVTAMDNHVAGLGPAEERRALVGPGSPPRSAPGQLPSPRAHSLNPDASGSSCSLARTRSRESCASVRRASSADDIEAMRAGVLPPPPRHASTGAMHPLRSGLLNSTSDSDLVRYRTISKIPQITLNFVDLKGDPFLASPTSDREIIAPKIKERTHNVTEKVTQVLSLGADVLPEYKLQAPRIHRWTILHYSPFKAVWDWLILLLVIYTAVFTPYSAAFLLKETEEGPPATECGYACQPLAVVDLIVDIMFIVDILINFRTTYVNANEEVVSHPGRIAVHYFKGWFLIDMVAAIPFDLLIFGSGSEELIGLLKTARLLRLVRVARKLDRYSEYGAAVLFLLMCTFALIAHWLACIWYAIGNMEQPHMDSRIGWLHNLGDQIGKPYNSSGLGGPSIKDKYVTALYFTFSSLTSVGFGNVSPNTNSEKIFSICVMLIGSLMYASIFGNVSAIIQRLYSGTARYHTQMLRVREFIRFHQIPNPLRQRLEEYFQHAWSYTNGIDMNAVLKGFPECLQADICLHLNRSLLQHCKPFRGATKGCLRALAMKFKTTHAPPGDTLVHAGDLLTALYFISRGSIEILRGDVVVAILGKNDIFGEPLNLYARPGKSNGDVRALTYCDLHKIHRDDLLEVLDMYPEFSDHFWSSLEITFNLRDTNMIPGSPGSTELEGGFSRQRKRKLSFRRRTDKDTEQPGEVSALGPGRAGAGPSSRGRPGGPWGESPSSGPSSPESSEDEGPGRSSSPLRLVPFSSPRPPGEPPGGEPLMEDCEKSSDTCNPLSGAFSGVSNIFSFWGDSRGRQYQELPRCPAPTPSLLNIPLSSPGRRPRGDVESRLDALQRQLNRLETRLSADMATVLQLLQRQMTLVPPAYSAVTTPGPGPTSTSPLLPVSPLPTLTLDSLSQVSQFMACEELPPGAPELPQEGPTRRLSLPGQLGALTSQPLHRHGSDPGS

With `NS(=O)(=O)O`, the max response in experiment [1] was 0.843%; in experiment [4], 1.78%; in experiment [11] it was -1.54% (inactive); in experiment [13] it was 3.57% (inactive). For the same compound, the call in experiment [2] and in experiment [3] was inactive. Besides, the activity change % (negative = inhibition) in experiment [5] is -4.41% (inactive). Moreover, the Potency result in experiment [6], in [7], in [8], in [9] and in experiment [12] was “inactive” throughout. The activation in [10] was 0.965% (inactive).
For the compound `COC(=O)CC#N`, the max response in [1] is -7.46%; in experiment [4], -3.78%; in [14], -0.774% (inactive); in experiment [11] it was -2.71% (inactive); in experiment [13], -4.65% (inactive). The compound was classed as inactive in experiment [2] and in experiment [18]. In addition, the activity change % (negative = inhibition) in experiment [5] is 2.83% (inactive). Moreover, the Potency entry in experiment [6], in experiment [7], in experiment [8], in experiment [9], in experiment [17] and in experiment [12] was “inactive” each time. For the same compound, the Potency result in experiment [19] is “inactive”. Moreover, the values for the activation in experiment [15], in experiment [16] and in [10] were -2.67% (inactive), -0.54% (inactive) and -0.763% (inactive), respectively.
Regarding `CCNc1ccccc1`, the max response in experiment [1] was -5.14%; in experiment [11], -1.14% (inactive); in experiment [13], -0.56% (inactive). In addition, the call in [2], in [3] and in experiment [18] was inactive. In experiment [5], the activity change % (negative = inhibition) is -13.9% (inactive). For the same compound, the Potency result in experiment [6], in experiment [7], in experiment [8], in experiment [9] and in [12] was “inactive” in each case. The activation is -2.34% (inactive) in experiment [15] and 0.398% (inactive) in experiment [10].
As for `CC(C)(C)OC=O`, the max response in experiment [1] is -9.54%; in experiment [4] it was -10.7%; in [14], 2.16% (inactive); in experiment [11], -0.442% (inactive). The result in experiment [2] and in [18] was inactive. Besides, the activity change % (negative = inhibition) in experiment [5] was -8.86% (inactive). In addition, the Potency entry in [6], in experiment [20], in experiment [7], in experiment [8], in experiment [9] and in experiment [17] was “inactive” in each case. The Potency result in experiment [12] and in experiment [19] was “inactive” throughout. Further, in experiment [15], the activation is -3.33% (inactive).
